Set-up in all cases: scale not given: direction of the effect not stated beside the values
The target of test [1] is Protein translocase subunit SecA (Escherichia coli (strain K12)) (UniProt P10408). In words: Assay to Identify E. coli SecA ATPase Inhibitors. Format: functional. The following applies: 30 µM.
The target of test [2] is T1, Ubiquitin-activating enzyme e1, putative (Leishmania donovani (strain BPK282A1)) (UniProt E9BSI1).
T1 sequence (whole entry): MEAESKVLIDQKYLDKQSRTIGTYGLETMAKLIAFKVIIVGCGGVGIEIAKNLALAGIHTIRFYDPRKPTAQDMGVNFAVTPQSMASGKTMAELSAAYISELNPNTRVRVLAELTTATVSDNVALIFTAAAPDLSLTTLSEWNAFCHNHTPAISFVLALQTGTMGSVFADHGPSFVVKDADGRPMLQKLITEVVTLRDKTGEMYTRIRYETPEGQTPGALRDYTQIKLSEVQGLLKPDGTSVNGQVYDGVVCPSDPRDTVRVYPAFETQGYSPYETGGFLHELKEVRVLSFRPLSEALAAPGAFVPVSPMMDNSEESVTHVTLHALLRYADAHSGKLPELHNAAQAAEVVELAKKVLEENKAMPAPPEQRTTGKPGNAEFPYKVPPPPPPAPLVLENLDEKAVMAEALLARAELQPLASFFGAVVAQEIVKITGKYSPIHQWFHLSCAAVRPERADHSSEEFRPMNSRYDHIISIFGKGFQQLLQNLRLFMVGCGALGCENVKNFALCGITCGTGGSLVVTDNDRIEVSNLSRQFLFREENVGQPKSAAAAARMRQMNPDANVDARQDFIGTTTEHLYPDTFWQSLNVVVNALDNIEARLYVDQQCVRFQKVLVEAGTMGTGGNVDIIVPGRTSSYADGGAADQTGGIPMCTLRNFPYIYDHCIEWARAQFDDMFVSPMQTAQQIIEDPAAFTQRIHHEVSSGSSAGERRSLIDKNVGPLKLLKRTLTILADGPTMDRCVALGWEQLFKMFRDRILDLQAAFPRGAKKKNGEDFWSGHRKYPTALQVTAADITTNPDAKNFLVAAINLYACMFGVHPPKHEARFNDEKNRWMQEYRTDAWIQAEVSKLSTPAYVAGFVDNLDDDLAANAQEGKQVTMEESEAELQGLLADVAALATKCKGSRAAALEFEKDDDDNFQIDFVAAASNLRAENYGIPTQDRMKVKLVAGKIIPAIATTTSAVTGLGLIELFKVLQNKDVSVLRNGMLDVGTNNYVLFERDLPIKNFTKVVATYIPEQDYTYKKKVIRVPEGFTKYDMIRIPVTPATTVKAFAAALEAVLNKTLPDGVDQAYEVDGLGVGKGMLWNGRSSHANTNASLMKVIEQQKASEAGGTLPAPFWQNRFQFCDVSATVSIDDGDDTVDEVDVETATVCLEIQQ
As to the kind of experiment: Leishmania donovani Ubiquitin Activating Enzyme (LdE1). The note with it: 30 µM. Format: functional.

Test [3] deals with AMP-activated protein kinase, AMPK (Homo sapiens) (UniProt P54646+O43741+P54619+Q9UGJ0+Q9Y478+Q13131+Q9UGI9). As to the kind of experiment: AMP-dependent Kinase enzyme assay. An in vitro enzyme assay that detects ADP turnover that is directly proportional to AMPK activity. This uses naive AMPK that is activated during the assay with MK-8722. The class given is functional. The following applies: 30 µM.

In test [4] the target is Sialic acid-binding Ig-like lectin 9 (Homo sapiens) (UniProt Q9Y336). As to the kind of experiment: Hs-Siglec9 ALPHAscreen SOP 20170721. The following applies: 10 µM. Background: In Alpha technology, singlet oxygen from a donor bead excites a nearby acceptor bead.
A further test relates to Trypanosoma cruzi. In words: Trypanosoma cruzi phosphomannomutase and mannose-1-phosphate guanylyltransferase assay. Format: functional. The following applies: 10 µM.
Test [5] concerns the target T2, Arginase-2, mitochondrial (Homo sapiens) (UniProt P78540).
T2 sequence (whole entry): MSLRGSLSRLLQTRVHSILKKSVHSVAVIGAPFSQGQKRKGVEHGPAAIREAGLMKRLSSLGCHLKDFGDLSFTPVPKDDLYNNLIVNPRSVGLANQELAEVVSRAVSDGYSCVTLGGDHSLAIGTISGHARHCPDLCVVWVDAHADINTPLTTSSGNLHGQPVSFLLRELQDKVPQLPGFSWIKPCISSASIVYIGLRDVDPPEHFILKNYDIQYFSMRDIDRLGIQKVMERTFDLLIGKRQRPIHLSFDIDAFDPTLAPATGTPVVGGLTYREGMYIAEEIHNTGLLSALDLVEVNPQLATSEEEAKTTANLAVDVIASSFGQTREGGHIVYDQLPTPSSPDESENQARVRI
In words: in vitro enzyme assay to detect the production of urea directly proportional to the activity of Arginase II. Further: in the data most compounds retested in dose-response had high values. The class given is functional. The following applies: 33.3 µM.

Test [6] deals with T3, Proteasome subunit beta (Trypanosoma cruzi) (UniProt O96673).
T3 sequence (whole entry): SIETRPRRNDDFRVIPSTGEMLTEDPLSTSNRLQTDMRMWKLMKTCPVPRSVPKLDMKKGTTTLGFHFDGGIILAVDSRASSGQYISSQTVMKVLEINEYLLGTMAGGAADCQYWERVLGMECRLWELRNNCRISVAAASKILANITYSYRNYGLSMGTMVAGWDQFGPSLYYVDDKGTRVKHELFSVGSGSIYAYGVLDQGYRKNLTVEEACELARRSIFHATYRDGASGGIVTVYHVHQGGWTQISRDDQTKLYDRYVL
As to the kind of experiment: Trypanosoma cruzi proteasome chymotrypsin-like activity (TcProtChymo) assay. Further: in the data most compounds retested in dose-response had high values. Format: functional. The following applies: 9.37 µM.

The species named for a further test is Homo sapiens. In words: To identify inhibition of the IFN signalling (Jak-Stat) pathway via expression of an eGFP reporter gene under the control of an IFN-stimulated response element (ISRE) containing MxA promoter. The class given is functional. The following applies: 30 µM.
The target in test [7] is T4, Tyrosyl-tRNA synthetase, putative (Trypanosoma cruzi (strain CL Brener)) (UniProt Q4DSP6).
T4 sequence (whole entry): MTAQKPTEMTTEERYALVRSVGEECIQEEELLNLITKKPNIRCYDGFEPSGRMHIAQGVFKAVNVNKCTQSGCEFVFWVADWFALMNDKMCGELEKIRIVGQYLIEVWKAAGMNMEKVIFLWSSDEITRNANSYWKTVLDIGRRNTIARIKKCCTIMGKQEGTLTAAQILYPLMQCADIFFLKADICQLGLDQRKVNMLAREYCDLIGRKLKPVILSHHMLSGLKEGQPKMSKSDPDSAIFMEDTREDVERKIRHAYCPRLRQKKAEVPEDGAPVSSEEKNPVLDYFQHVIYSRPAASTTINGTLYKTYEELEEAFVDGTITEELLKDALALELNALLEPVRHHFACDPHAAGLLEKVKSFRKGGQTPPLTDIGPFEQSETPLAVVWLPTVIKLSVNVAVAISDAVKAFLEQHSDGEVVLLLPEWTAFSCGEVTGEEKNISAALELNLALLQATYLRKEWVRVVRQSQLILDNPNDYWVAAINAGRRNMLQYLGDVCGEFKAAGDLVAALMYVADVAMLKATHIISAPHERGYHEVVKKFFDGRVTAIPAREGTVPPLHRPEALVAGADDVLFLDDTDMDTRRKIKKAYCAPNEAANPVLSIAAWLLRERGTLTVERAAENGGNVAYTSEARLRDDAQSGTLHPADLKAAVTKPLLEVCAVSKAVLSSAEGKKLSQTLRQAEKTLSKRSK
As to the kind of experiment: Trypanosoma cruzi tyrosyl tRNA synthetase (TcYRS) _High Tyrosine SOP. Further: in the data most compounds retested in dose-response had high values. The class given is functional. The following applies: 30 µM.

In test [8] the target is T4, Tyrosyl-tRNA synthetase, putative (Trypanosoma cruzi (strain CL Brener)). As to the kind of experiment: Trypanosoma cruzi tyrosyl tRNA synthetase (TcYRS) SOP. The class given is functional. The following applies: 30 µM.
For test [9], the target named is Chromo domain-containing protein 1 (Saccharomyces cerevisiae (strain ATCC 204508 / S288c) (Baker's yeast)) (UniProt P32657). In words: ScCHD-1 Enzyme Inhibition Assay. Further: in the data most compounds retested in dose-response had high values. Format: functional. The following applies: 30 µM.

These results are taken from ChEMBL document CHEMBL3988442, “University of Dundee, Small-Polar-MMV Screening Library” (2021).

For part of these data: Entries with a potency or affinity are not part of this list.

Sequence of Sialic acid-binding Ig-like lectin 9 (Homo sapiens) (Q9Y336 whole entry): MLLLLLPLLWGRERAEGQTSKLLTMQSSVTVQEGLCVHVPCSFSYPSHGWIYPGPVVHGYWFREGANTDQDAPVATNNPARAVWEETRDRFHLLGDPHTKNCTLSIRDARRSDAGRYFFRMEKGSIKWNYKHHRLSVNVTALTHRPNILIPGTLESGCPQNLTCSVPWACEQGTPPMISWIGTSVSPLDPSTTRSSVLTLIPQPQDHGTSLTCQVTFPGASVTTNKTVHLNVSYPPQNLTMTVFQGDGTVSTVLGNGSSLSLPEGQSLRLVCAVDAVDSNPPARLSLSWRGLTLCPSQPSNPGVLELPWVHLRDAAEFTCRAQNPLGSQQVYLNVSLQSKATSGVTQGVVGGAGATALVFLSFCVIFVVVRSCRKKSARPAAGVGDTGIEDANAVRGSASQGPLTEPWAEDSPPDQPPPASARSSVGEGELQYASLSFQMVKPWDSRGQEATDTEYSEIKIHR
Sequence of Chromo domain-containing protein 1 (Saccharomyces cerevisiae (strain ATCC 204508 / S288c) (Baker's yeast)) (P32657 whole entry, the tested form may be a part): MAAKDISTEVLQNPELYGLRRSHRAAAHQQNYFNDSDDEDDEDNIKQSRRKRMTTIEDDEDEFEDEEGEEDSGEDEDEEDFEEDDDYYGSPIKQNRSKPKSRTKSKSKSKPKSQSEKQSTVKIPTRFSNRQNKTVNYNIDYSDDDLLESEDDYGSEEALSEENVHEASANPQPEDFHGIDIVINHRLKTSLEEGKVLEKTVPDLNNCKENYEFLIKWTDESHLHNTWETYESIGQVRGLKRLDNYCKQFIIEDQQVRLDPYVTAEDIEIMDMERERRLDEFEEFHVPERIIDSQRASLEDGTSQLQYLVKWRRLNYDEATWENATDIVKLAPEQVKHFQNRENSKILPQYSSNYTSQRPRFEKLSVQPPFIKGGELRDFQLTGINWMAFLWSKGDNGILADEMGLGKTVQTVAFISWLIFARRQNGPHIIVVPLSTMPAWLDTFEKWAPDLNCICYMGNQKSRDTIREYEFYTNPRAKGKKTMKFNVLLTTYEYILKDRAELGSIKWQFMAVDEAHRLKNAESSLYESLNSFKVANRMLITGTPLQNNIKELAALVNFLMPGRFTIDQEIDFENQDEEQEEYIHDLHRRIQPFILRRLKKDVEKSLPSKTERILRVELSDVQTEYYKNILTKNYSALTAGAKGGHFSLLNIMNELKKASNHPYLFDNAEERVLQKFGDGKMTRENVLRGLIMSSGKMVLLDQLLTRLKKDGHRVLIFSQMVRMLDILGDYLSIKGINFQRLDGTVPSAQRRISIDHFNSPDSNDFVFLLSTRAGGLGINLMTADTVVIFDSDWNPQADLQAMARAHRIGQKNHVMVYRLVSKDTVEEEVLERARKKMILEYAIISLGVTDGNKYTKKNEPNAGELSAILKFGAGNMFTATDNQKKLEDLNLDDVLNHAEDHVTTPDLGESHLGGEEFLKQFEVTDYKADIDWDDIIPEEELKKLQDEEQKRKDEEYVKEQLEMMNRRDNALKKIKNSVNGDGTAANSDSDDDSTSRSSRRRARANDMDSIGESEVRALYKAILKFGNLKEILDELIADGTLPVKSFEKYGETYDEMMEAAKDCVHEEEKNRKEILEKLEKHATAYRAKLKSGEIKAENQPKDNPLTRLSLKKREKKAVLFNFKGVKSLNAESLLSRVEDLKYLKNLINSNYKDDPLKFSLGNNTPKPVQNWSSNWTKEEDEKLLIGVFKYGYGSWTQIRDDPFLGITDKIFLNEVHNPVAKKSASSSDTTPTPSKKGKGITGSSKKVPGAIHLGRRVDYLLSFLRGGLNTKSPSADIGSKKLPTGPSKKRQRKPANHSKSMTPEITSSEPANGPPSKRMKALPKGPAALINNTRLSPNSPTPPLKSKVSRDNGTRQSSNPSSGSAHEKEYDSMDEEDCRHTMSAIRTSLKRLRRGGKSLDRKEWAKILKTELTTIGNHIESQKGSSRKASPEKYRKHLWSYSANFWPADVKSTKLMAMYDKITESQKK
Sequence of Protein translocase subunit SecA (Escherichia coli (strain K12)) (P10408 whole entry): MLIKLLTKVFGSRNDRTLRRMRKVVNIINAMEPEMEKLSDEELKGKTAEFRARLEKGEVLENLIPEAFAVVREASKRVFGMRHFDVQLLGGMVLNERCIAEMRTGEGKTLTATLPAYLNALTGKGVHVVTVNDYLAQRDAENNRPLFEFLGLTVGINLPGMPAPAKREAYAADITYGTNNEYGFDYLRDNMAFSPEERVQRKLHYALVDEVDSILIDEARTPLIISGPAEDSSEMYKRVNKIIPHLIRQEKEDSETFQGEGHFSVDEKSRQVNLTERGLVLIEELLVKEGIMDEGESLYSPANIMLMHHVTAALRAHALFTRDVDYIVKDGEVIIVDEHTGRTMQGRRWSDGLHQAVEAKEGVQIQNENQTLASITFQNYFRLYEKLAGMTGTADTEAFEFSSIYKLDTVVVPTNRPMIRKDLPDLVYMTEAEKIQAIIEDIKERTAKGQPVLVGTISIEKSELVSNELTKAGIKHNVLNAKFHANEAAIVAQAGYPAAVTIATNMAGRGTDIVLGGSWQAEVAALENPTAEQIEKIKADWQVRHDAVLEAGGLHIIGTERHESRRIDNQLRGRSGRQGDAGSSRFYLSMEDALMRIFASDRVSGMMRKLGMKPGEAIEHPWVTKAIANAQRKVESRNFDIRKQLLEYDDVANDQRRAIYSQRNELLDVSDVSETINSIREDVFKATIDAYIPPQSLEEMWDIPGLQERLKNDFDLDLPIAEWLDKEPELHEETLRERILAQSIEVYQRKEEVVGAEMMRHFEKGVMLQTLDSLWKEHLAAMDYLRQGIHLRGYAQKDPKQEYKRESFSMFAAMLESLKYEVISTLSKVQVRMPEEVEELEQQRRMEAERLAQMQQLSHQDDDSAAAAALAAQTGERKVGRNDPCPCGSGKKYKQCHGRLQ

Take `Cc1nc(-c2ccsc2)ccc1C(=O)O`: the Percent Effect is -3.65% in [1]; 4.17% in test [2]; 0.691% in test [3]; -1% in test [4]; 0.68% in the test with Trypanosoma cruzi; 2.65% in test [5]. The Percent Effect in [6] was 21.9%; in the test listed under Homo sapiens, -3.42%; in test [7], 5.26%; in [8], 10.3%; in test [9], -3.62%.

With `CO[C@H]1CCN(C(=O)Cc2ccccn2)[C@H]1Cc1ccncc1`, the Percent Effect in [1] is -0.476%; in [2], 16%; in test [3], 1.42%; in [4] it was -1.93%; in the test on Trypanosoma cruzi it was -4.53%; in test [5], -2.56%. Besides, the Percent Effect in [6] was 8.02%; in the test filed under Homo sapiens, 7.43%; in test [7] it was 3.19%; in [8], 11.5%; in test [9] it was -2.72%.

With `CC(C(=O)NCCCN1CCCCCC1=O)n1cncn1` (centres undefined), the Percent Effect in [1] is -2.32%; in [2] it was 21.1%; in [3] it was -0.014%; in test [4] it was -11.5%; in the test with Trypanosoma cruzi, -1.4%; in test [5], -5.04%. The Percent Effect in [6] was 8.04%; in the test filed under Homo sapiens it was 2.75%; in [7] it was 5.42%; in test [8], 13.6%; in [9], -7.45%.

With `CN(C)CCO[C@@H]1CC[C@H]2[C@H]1OCCN2C(=O)COc1ccccc1`, the Percent Effect in test [1] is -2.92%; in test [2], 0%; in test [3], -3.78%; in test [4], 3.69%; with Trypanosoma cruzi it was -0.88%; in test [5], -27.1%. The Percent Effect in [6] was 17.7%; in the test filed under Homo sapiens, 8.7%; in test [7], -1.08%; in [8], 0%; in test [9], 1.68%.

For `Cc1cnn(CCC(=O)N2CCN(c3nc(C)cs3)CC2)c1`, the Percent Effect in [1] was -5.41%; in test [2], 17.7%; in test [3], -10.1%; in test [4], 9.63%; in the test with Trypanosoma cruzi it was 5.76%; in [5], -2.66%. The Percent Effect in test [6] is 11.6%; in the test filed under Homo sapiens it was 1.73%; in test [7], 4.43%; in [8], 24.1%; in test [9] it was -8.6%.

As to `O=C(NCc1ccco1)[C@@]12CCO[C@@H]1CCN(CCN1CCCC1)C2`, the Percent Effect in test [1] was -6.16%; in test [2], 16%; in test [3] it was -5.27%; in test [4], -2.5%; in the test on Trypanosoma cruzi it was 5.21%; in test [5], -51.1%. The Percent Effect in test [6] was 18.5%; in the test filed under Homo sapiens, -5.93%; in test [7], 6.25%; in test [8] it was 22.5%; in [9], -12%.

Take `Cc1nccn1-c1cc(CNC(=O)c2ccccn2)ccn1`: the Percent Effect in test [1] is -3.33%; in test [2], 16.4%; in test [3], 4.31%; in [4], 6.49%; in the test on Trypanosoma cruzi, 3.33%; in test [5] it was -0.455%. The Percent Effect is 17.6% in test [6]; 15.2% in the test listed under Homo sapiens; 2.15% in test [7]; 20% in test [8]; -4.24% in test [9].

Regarding `CCOC1CCCN(C(=O)NCCc2ccn(-c3ccccc3)n2)C1` (centres undefined), the Percent Effect was -2.03% in test [1]; 20.8% in test [2]; -1.06% in test [3]; -7.16% in test [4]; -0.49% in the test on Trypanosoma cruzi; -2.74% in test [5]. In addition, the Percent Effect in test [6] is 12.1%; in the test listed under Homo sapiens, 0.938%; in test [7] it was 5.71%; in test [8], 18.8%; in test [9] it was -17.1%.

Regarding `Cc1nc(C)n(CC2CCCN2CCOc2ccc(C#N)cc2)n1` (centres undefined), the Percent Effect was -3.7% in [1]; 2.53% in test [2]; -2.42% in test [3]; 10.4% in [4]; 7.27% in the test on Trypanosoma cruzi; 1.9% in test [5]. In addition, the Percent Effect in [6] is 1.06%; in the test listed under Homo sapiens it was 17.9%; in [7] it was 6.4%; in test [8], 11.4%; in test [9], -5.17%.
